# Compounds without any hit were thinned out: in the full panel of roughly 79,000, 15% have a hit. A number with no mark means an inactive call. Activity calls are given as the source filed them. No stated cut-off is given here; in the data, active means growth inhibition above about 70%; inactive means the rest.
# How the values were obtained:
# [1] = NCI Yeast Anticancer Drug Screen. Data for the rad50 strain (AID 155);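 further: 0% = growth of vehicle-only cultures of the same strain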; conditions: S. cerevisiae rad50 strain growth inhibition; at 50.0 µM; stronger effect = higher value
# Procedure, shortened: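 Inhibition values express reduced yeast growth in compound-treated cultures relative to vehicle-treated controls.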
# [2] = NCI Yeast Anticancer Drug Screen. Data for the mec2-1 strain (AID 157); conditions: S. cerevisiae mec2-1 strain, at 50.0 µM, stronger effect = higher value
# Procedure, shortened: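 Mutant yeast (mec2-1) grown with compound; growth inhibition relative to vehicle control reported.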
# [3] = NCI Yeast Anticancer Drug Screen. Data for the sgs1 mgt1 strain (AID 161);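 further: 0% = growth of cultures given vehicle only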; conditions: S. cerevisiae sgs1 mgt1 strain, at 50.0 µM, stronger effect = higher value
# Procedure, shortened: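 Compounds are added to genetically altered yeast, and growth is compared with cultures given vehicle alone to give percent inhibition.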
# [4] = NCI Yeast Anticancer Drug Screen. Data for the cln2 rad14 strain (AID 165);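 further: 0% = growth equal to vehicle treated cultures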; conditions: S. cerevisiae cln2 rad14 strain, at 50.0 µM, stronger effect = higher value
# Procedure, shortened: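 Readout is yeast growth inhibition versus vehicle-treated controls, using a strain with cln2 and rad14 alterations exposed to compound.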
# [5] = NCI Yeast Anticancer Drug Screen. Data for the bub3 strain (AID 167); conditions: S. cerevisiae bub3 mutant strain, at 50.0 µM, stronger effect = higher value
# Procedure, shortened: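 Steps: expose the mutant yeast strain to compound; grow alongside vehicle-treated cultures; measure growth; express inhibition against the vehicle cultures.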
# [6] = NCI Yeast Anticancer Drug Screen. Data for the mlh1 rad18 strain (AID 175); conditions: S. cerevisiae mlh1 rad18 strain growth inhibition; at 50.0 µM; stronger effect = higher value
# Procedure, shortened: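 Genetically defined yeast (DNA repair-deficient) exposed to compounds; growth inhibition determined relative to vehicle.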
SMILES,growth inhibition [1] [%],growth inhibition [2] [%],growth inhibition [3],growth inhibition [4] [%],growth inhibition [5],growth inhibition [6]
CC(=O)Nc1ccc(S(=O)(=O)n2c(=O)oc3cc(Br)ccc32)cc1,7.4,3.35,-7%,2.35,0.05%,0.65%
CC(C)C(=O)N(C(C)C)C(C)C,25.2,12.5,8.5%,-21.6,-0.55%,38%
CCC/C(=N/NC(N)=O)C1=CCCCC1,0.45,-5.45,-2.6%,-28.4,-18.9%,3.4%
CCOC(=O)C1(C)Sc2ccccc2N=C1c1ccccc1 (stereo not given),25.9,48.5,45.5%,7.35,26.1%,17.6%
COc1ccc2nc(-c3ccccc3)c(=O)[nH]c2c1,4.1,13.8,24.7%,12.6,25.1%,10.5%
CC(=O)Nc1ccc(C=O)cc1[N+](=O)[O-],14.2,33.3,4.05%,-12.8,-0.6%,13.4%
Cc1c(N)nc(C(CC(N)=O)NCC(N)C(N)=O)nc1C(=O)NC(C(=O)NC(C)C(O)C(C)C(=O)NC(C(=O)NCCc1nc(-c2nc(C(=O)NCCC[S+](C)CC(N)=O)cs2)cs1)C(C)O)C(OC1OC(CO)C(O)C(O)C1OC1OC(CO)C(O)C(OC(N)=O)C1O)c1cnc[nH]1 (stereo not given),63.9,58.9,71.7% (active),56.9,80% (active),75.7% (active)
COC1OC(C(COC(=O)c2ccccc2)OC(=O)c2ccccc2)C(OC(=O)c2ccccc2)C1OS(C)(=O)=O (stereo not given),5.35,-2.55,28.8%,28.4,-0.1%,11.6%
CCCc1cc(=O)oc2c3c(c4c(c12)OC(C)(C)CC4)O[C@H](C)C(C)C3O (stereo not given in full),24.8,11.6,11.6%,26.1,47.6%,35%
COC(=O)c1ccc(SCCC(=O)CNc2nc(N)nc(N)c2[N+](=O)[O-])cc1,32.1,-13.3,17.6%,22.3,-0.2%,3.15%
O=c1[nH]c2cc(Cl)ccc2nc1/C=C(\O)c1ccc(F)cc1,23.1,17.6,17.2%,8.2,-6.3%,27.4%
COC1=C(O)C(=O)C(OC)=C(O)C1=O,-19.5,-8.65,-13.5%,-1.4,9.75%,-19.6%
O=S(=O)(O)c1cc(O)c2c(N=Nc3c(S(=O)(=O)O)cc4cc(S(=O)(=O)O)cc(N=Nc5c(S(=O)(=O)O)cc6cc(S(=O)(=O)O)cc(O)c6c5O)c4c3O)cc(S(=O)(=O)O)cc2c1,-4.7,26.6,5.45%,-14.8,-7.6%,8.5%
CCCC/C(CC)=N\N=C(/CC)CCCC,7.3,7.2,17.9%,-28.2,3.15%,17.5%
c1ccc(-c2n[nH]c3c2CCCc2ccccc2-3)cc1,4.7,-9.7,7.35%,-12,3.3%,25.4%
CCOC(=O)CCc1c(C)c2c(OC(C)=O)cc(OC(C)=O)cc2oc1=O,31.6,0.9,17.4%,13.4,-1.05%,2.4%
O=C(O)c1cc(Cl)c(Cl)s1,13.2,-20.1,16.7%,-68.9,-18.3%,-1.9%
Cc1ccc(Cc2nn(C)c(=O)n2-n2cccc2)cc1,-37.1,-13.7,-10%,-1.7,-19.1%,-7.45%
Cc1n[nH]c(=S)n1N,-9.4,-1.9,-24.4%,-25.9,-14.5%,-3.5%
O=C(Cc1ccccc1)NCc1ccc(Cl)cc1,3.75,18.2,34.1%,-5.7,41.1%,27.4%

SMILES,growth inhibition [1] [%],growth inhibition [2] [%],growth inhibition [3],growth inhibition [4] [%],growth inhibition [5],growth inhibition [6]
CCN(CC)CCN(CC)CC(=O)Nc1ccccc1Cl,-14.9,-29.9,-1.65%,4.35,-3.6%,-14.2%
COc1ccc(C)cc1NC(=O)c1c(Br)c(Br)c(Br)c(Br)c1C(=O)O,4.25,-11.1,10.4%,12.8,6.8%,10.8%
OCC1CCNCC1,22.1,12.1,0.1%,-1.15,-3.2%,32.2%
CN1Cc2cc3c(cc2-c2ccccc21)OCO3,-23.7,-35.7,-44.9%,6.4,-36.5%,-35.6%
C[n+]1ccn(S(=O)(=O)[O-])c1,1.9,4.2,-4.35%,0.55,-19.6%,-8.05%
C[C@H](CCC(=O)O)[C@H]1CC[C@H]2[C@@H]3[C@@H](O)C[C@@H]4C[C@H](O)CC[C@]4(C)[C@H]3C[C@H](O)[C@]12C,-3.3,-7.05,11.1%,-20.6,-14.7%,7.8%
Nc1cc(C(=O)O)c(O)c(Cl)c1O,31.3,7.05,12.3%,21.6,4.5%,29.8%
CN(C)c1c([N+](=O)[O-])cc2[nH]cnc2c1[N+](=O)[O-],21.2,12.2,13.3%,-2.9,19.4%,13.7%
COc1cc2c3c(c1)-c1c(ccc(OC)c1Oc1nnnn1-c1ccccc1)CC3N(C)CC2 (stereo not given),30.4,26.2,28.9%,52.4,27.8%,80.5% (active)
N#CC1CNC(=S)N=C1c1ccccc1 (stereo not given),11.5,17.8,17.9%,-74.6,0.9%,12.1%
O=C1NC(=O)C(F)(F)C1(F)F,4.9,7.3,-6.45%,-1.1,0.25%,4.35%
CCCCNCCCC,2.15,2,-27.1%,-3.65,-8%,-16.6%
CCC12C[N+]3([O-])CCc4c([nH]c5ccccc45)C(C(=O)OC)(c4cc5c(cc4OC)N(C)C4C(O)(C(=O)OC)C(OC(C)=O)C6(CC)C=CCN7CCC54C76)CC(C3)C1O2 (stereo not given),-8.15,-24.1,-14%,-9.8,-2.2%,-31.7%
CCOC(=O)CC(C)CCO (stereo not given),5.4,-5.8,-11.4%,-0.2,-0.3%,-8.9%
C=CCCCCCCCCC(=O)NCc1cccnc1,24.4,9.15,29.6%,20.1,6.8%,64%
C=CCOC(=O)Cc1ccccc1C(=O)OCC=C,-7.55,-1.2,-6.6%,-42.2,21.4%,-6.25%
O=C1Nc2ccccc2C1=Nc1cccc2ncccc12,3.35,-7.75,-11.1%,-4.5,8.7%,15.4%
CC(=O)NC(C(=O)Nc1ccccc1)=C(C)C,-7.45,-7.9,-11.8%,-11.5,5.25%,0.8%
CCCC(=O)OCC1OC(n2cc(F)c(=O)[nH]c2=O)C(F)C1OC(=O)CCC (stereo not given),-1.45,15.1,-5.8%,-13.9,-2.6%,-7.25%
O=[N+]([O-])c1ccc(NC2C(O)OC(CO)C(O)C2O)c([N+](=O)[O-])c1 (stereo not given),5.1,-3.2,5.55%,-7.15,5.8%,-0.95%
